The sample as a whole holds a higher share of hits than the screen did.
FBPA Giardia inh – Giardia lamblia aldolase inhibition; purified Giardia FBPA; Potency, µM (titrated, usually from 59.6 µM), inactives show top-dose activity, negative = inhibition, most hits filed as inhibitors; 290,000 compounds, 0.71% hits; AID 2451; also: potency is read from the fitted curve at half-maximal effect; % is scaled to controls: 0 for no effect and ±100 for the full control effect; nearly all actives have a fitted effect of over 55% in size
Target sequence (A8B2U2 whole entry, looked up): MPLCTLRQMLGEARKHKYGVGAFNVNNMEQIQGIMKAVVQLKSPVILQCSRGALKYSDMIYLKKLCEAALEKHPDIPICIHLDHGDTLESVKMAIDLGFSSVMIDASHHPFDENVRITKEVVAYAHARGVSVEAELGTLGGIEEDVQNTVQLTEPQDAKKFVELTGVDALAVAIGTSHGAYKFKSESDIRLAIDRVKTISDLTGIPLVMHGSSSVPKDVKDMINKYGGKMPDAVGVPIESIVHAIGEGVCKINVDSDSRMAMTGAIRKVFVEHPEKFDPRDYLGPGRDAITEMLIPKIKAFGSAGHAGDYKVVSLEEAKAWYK
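Giardia FBPA (40 nM reagent) was preincubated 10 min at RT with compound (up to 57.5 uM final), then substrate plus GAPDH/TPI/NAD/arsenate coupling system with diaphorase/resazurin was added; resorufin fluorescence (525/598 nm) was read after 20 min.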
CHX counter – counter-screen hit for Shiga toxin inhibitors, cycloheximide; cell reporter, cycloheximide protein synthesis inhibition counterscreen; max response, %; 300,000 compounds, 12% hits; AID 2314; in the data active = max response mostly above about 13%, no sharp cut-off; inactive = mostly below about 14%; also: read at 38.3 µM for the half of the compounds with a filed dose; 0% is about no effect
Sm TGR inh – S. mansoni TGR enzyme inhibition; 360,000 compounds, 3% hits; purified TGR, DTNB reduction, TNB absorbance 405 nm; Q962Y6; Potency, µM (series often up to 114 µM), inactives show at the top dose activity change, negative = inhibition, hits mostly inhibitors; also: potency is read from the fitted curve at half-maximal effect; % is scaled to controls: 0 for no effect and ±100 for the full control effect; nearly all actives have a fitted effect of over 60% in size
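First, TGR (20 nM dispensed) and NADPH were mixed with compound. Second, a 15 min room-temperature incubation followed. Third, further NADPH and then DTNB were added to start the reaction. Finally, TNB absorbance was monitored kinetically.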
Tb PYK inh – inhibitors of Trypanosoma brucei pyruvate kinase; Q57TT1; TbPYK enzyme, Kinase-Glo Plus ATP luminescence, 45 min; Potency, µM (doses to about 76.8 µM), for the others: at the top dose activity, negative = inhibition, most hits filed as inhibitors; 410,000 compounds, 0.12% hits; AID 624173; also: potency is read from the fitted curve at half-maximal effect; % is scaled to controls: 0 for no effect and ±100 for the full control effect; nearly all actives have a fitted effect of over 50% in size
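Readout: single end-point luminescence (Kinase-Glo Plus, 10 min). Reaction conditions were TbPYK/substrate plus 130 uM ADP, 45 min at RT, pH 7.2 TEA buffer. No-enzyme wells served as controls, and data were normalized before concentration-response fitting.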
LmPK inh – LmPK (Leishmania mexicana) enzyme inhibition. Q27686. purified LmPK, Kinase-Glo ATP luminescence, 1 h. Potency, µM (titrated, usually from 57.5 µM), for inactives: at the top dose activity change, negative = inhibition, most hits filed as inhibitors. 290,000 compounds, 0.37% hits; also: potency is read from the fitted curve at half-maximal effect; % is scaled to controls: 0 for no effect and ±100 for the full control effect
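Purified LmPK (0.1 nM) converted ADP (0.1 mM) to ATP with PEP (0.5 mM) in imidazole buffer pH 7.2 with KCl and MgCl2, 1 h at room temperature. ATP was read by Kinase-Glo luminescence; data normalized to uninhibited and no-enzyme controls.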
Shiga toxin inh – Shiga toxin inhibition. inhibition, % at 38.7 µM. 290,000 compounds, 9.2% hits. AID 2315. Vero cells, Shiga toxin protein synthesis inhibition reporter; in the data active = inhibition mostly above about 28%, no sharp cut-off; inactive = mostly below about 43%; also: 0% is about no effect
Active calls of the source: *; ? = inconclusive; nt = no result shown; + = active, no number; ! = not active in a repeat; [ ] = dose if it differs, or a comment. Unless noted, calls follow the shape of the dose curve; as a rule, active = well fitted curve in the direction sought with a large enough effect; inconclusive = small, poorly fitted or top-dose-only effect, or another doubt; inactive = no such curve, though single readings can be large; an effect the other way counts as inactive or inconclusive.

SMILES	FBPA Giardia inh	CHX counter	Sm TGR inh	Tb PYK inh	LmPK inh	Shiga toxin inh
CC(C)c1cc(C(C)C)c(S(=O)(=O)Nc2cccc3cccnc23)c(C(C)C)c1	-21%	4	nt	nt	nt	2
CC(=O)NCC1COc2ccccc2O1 (stereo not given)	2%	0	0%	4%	-3%	24
Clc1ccc2oc(-c3cccnc3)nc2c1	0%	47*	-29%	-5%	-8%	85*
O=C1/C(=C\c2cccnc2)CCc2ccccc21	0%	29*	-8%	5%	16µM*	67
O=C(COc1ccc(Cl)cc1Cl)NC(=O)NC1CCCC1	nt	nt	-1%	-2%	nt	nt
Cc1ccc(NC(=O)CN2C(=O)N/C(=C/c3cc(C)n(-c4cccc(C(=O)O)c4)c3C)C2=O)cc1	-11%	7	20µM*	-4%	2%	7
Cc1cccc(SCC(=O)Nc2ccc3c(c2)OCCO3)c1	6%	39*	6%	0%	-7%	102*
O=c1c2ccccc2nnn1CSc1nnc(COc2ccc(Cl)cc2)n1Cc1ccco1	nt	-1	-15%	5%	2%	-22
C[C@H](O/N=C1/[C@H]2O[C@@H]2[C@@H](O)[C@H]2[C@H]1CCn1c(=O)n(-c3ccccc3)c(=O)n12)c1cn([C@H]2COC[C@H]2O)nn1	-1%[12.9 µM]	nt	nt	nt	nt	nt
CCN1CCN(Cc2ccc(C)cc2)CC1	-2%	-1	2%	7%	3%	-10
C/C(=N\NC(=O)c1c([N+](=O)[O-])c(C)nn1C)c1ccc(NC(=O)c2ccc(C)o2)cc1	nt	25*	1%	-9%	1%	51*
Oc1ccc(Cl)cc1/C=N/c1nccs1	-22%	-4	20µM*	-2%	-20%	23
CN(C)C(=O)c1ccc(-n2cnc3ccccc3c2=O)cc1	4%	-1	11%	1%	1%	18
COc1ccc(OCc2cc(C(=O)N3CCN(CC(=O)N(C)C)CC3)no2)c(Cl)c1	7%	23*	-23%	-6%	-2%	3
CC(=NNC(=S)Nc1ccccc1Cl)c1ccccn1	nt	nt	nt	-9%	nt	nt
CCOC(=O)C(=O)Cc1nc2ccccc2s1	?	12*	3%	-5%	3%	29
O=C(NCCc1ccccc1)c1nccc2ccccc12	nt	nt	-3%	-5%	nt	nt
O=C(Cc1ccccc1)Nc1nnc(-c2cccs2)s1	2%	25*	-5%	-4%	2%	40
Cc1cn(C2CCCCC2)c(=O)n(-c2ccccc2)c1=O	nt	nt	nt	2%	nt	nt
O=C(Nc1ccc(N2CCOCC2)cc1)c1cc2c(s1)CCCCC2	-4%	12	3%	-9%	5%	44
CCOC(=O)C/C(C)=N\Nc1nc(-c2ccccc2)cs1	-4%	26	3%	-10%	-8%	52
O=C(Cn1nnc(-c2ccc(N3CCOCC3)cc2)n1)OC1CCCCC1	0%	2	7%	-3%	-1%	15
Cc1ccc(-c2nn3c(-c4ccccc4)nnc3c3ccccc23)cc1	nt	nt	-4%	-3%	nt	nt
CC(/C=N/NC(=O)c1ccccc1C)=C\c1ccccc1	nt	nt	nt	7%	nt	nt
Cc1ccc(Cl)cc1NC(=O)c1ocnc1C	1%	9	?	-4%	3%	-6
SMILES	FBPA Giardia inh	CHX counter	Sm TGR inh	Tb PYK inh	LmPK inh	Shiga toxin inh
CCN(c1ccc(NC(=O)CSCc2c(C)noc2C)cc1)C(C)C	nt	nt	-4%	-2%	nt	nt
CNC(=S)Nc1cccc(C(=O)O)c1	-26%	-1	3.2µM*	-3%	0%	-6
CCOc1ccc2nc(Cl)c(C3CC(c4ccccc4)=NN3C(=O)CCC(=O)O)cc2c1 (stereo not given)	nt	nt	-1%	-4%	nt	nt
Cc1ccc(-n2c(C)cc(/C=N/Nc3ccc([N+](=O)[O-])cn3)c2C)cc1	-24%	39*	-33%	8%	-2%	59*
N#CC1(c2ccccc2)CCCN1C(=O)c1ccc(Br)o1 (stereo not given)	5%	2	40µM*	-2%	5%	45
Cc1c(C(=O)Nc2ccc(Cl)cc2)c2ccccn2c1CCc1ccncc1	-14%	28*	-33%	-5%	3%	39*
COc1ccc(NC(=O)N2CCCC3(CCN(C(=O)c4cccn4C)CC3)C2)cc1	-3%	nt	nt	-4%	nt	nt
CC1CCCCN1C(=O)C(=O)c1cn(CC(=O)N2CCCCCC2)c2ccccc12 (stereo not given)	nt	-1	-29%	4%	-3%	-6
CCN(CC)S(=O)(=O)c1ccc(C(=O)NC2=NCCS2)cc1	-7%	-4	1%	2%	-1%	-4
c1ccc2oc(SCc3nc4ccccc4s3)nc2c1	16%	43*	4%	-18%	-8%	+
Cc1ccc(/C=C/c2onc(C)c2S(=O)(=O)N2CCC(C(=O)N3CCN(c4cccc(C)c4)C(C)C3)CC2)cc1 (stereo not given)	nt	nt	10%	0%	nt	nt
C/C(=N\NC(=O)NC1CCCCC1)c1ccco1	1%	12*	2%	-1%	-2%	23
O=C(COC(=O)COc1ccccc1F)NCc1ccco1	nt	nt	nt	-4%	nt	nt
CN1CCC(c2c[nH]c3ccc(O)cc23)CC1	2µM*!	nt	nt	1%	nt	nt
Nc1ccc(OCc2ccccc2)cc1	-14%	17*	3%	-1%	4%	36*
CC(=O)Nc1ccc(C2=CC(=O)C[C@H](c3ccc4c(c3)OCO4)C2)cc1	nt	nt	-9%	2%	nt	nt
O=C(O)CCn1cc(C=C2C(=O)NC(=O)NC2=O)c(-c2ccc(Br)cc2)n1	1%	-2	0%	18µM*	-1%	-9
COc1ccccc1/C=N/N(C(C)=O)c1nc(-c2ccc(F)cc2)cs1	2%	30*	3%	2%	3%	41
O=C(Cc1ccc([N+](=O)[O-])cc1)c1c(O)cc(O)cc1O	1%	16*	2%	6%	2%	19
COC/C=C/C1=CC2=CC(=O)C(C)(OC(=O)c3cnc4ccccc4n3)C(=O)C2=CN1Cc1ccc(OC)cc1 (stereo not given)	?	-1	16µM*	2%	-5%[11.5 µM]	-2
COC(=O)C1=C(O)/C(=C\c2cc(C)n(-c3ccccc3C)c2C)N=C1C	7.1µM*	1	25µM*	17%	4%	-7
O=C1NC(=O)C(=Cc2ccc(SC3CCCCC3)o2)C(=O)N1	-11%	12	40µM*	?	-8%	51*
COc1ccc([C@@H]2[C@@H]3C(=O)N(C(C)(C)C)C(=O)[C@@H]3[C@]3(CC(C)C)C(=O)N(c4cccc(Br)c4)C(=O)N23)cc1	-9%	-4	1%	1%	-3%	-10
COc1cccc(/C(O)=C2/C(=O)C(=O)N(CCN3CCOCC3)C2c2cccs2)c1 (stereo not given)	-10%	23*	?	2%	-4%	20
CC(=O)N1CCc2cc(S(=O)(=O)NC(Cc3ccccc3)C(=O)Nc3cc(C)ccc3C)ccc21 (stereo not given)	nt	nt	-4%	1%	nt	nt

Screening results (PubChem)
